In PubChem BioAssay (NCI):
About 79,000 compounds went through this panel and 15% of them were active in at least one assay; those are over-represented in the sample as a whole. The source made the active and inactive calls. Rule as the data show it: active = growth inhibition above about 70%; inactive = the rest.

What was measured:
[1] = NCI Yeast Anticancer Drug Screen. Data for the rad50 strain (AID 155);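 also: 0% = growth of vehicle-only cultures of the same strain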; settings: S. cerevisiae rad50 strain growth inhibition, hits give high values
Method in brief: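 Cells are treated with compound, grown, and their growth is then scored against vehicle-only cultures of the same repair-deficient yeast strain.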

[2] = NCI Yeast Anticancer Drug Screen. Data for the mec2-1 strain (AID 157); settings: S. cerevisiae mec2-1 strain, hits give high values
Method in brief: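 Cells of the genetically defined mec2-1 yeast strain are incubated with test compound. Inhibition of growth is calculated against vehicle-treated controls.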

[3] = NCI Yeast Anticancer Drug Screen. Data for the sgs1 mgt1 strain (AID 161);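 also: 0% = growth of cultures given vehicle only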; settings: S. cerevisiae sgs1 mgt1 strain, hits give high values
Method in brief: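 Genetically altered yeast, compound exposure, growth inhibition relative to vehicle.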

[4] = NCI Yeast Anticancer Drug Screen. Data for the cln2 rad14 strain (AID 165);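 also: 0% = growth equal to vehicle treated cultures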; settings: S. cerevisiae cln2 rad14 strain, hits give high values
Method in brief: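 The screen exposed genetically defined yeast (cln2 rad14) to test compounds and scored growth inhibition relative to vehicle-treated controls.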

[5] = NCI Yeast Anticancer Drug Screen. Data for the bub3 strain (AID 167); settings: S. cerevisiae bub3 mutant strain, hits give high values
Method in brief: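 Part of a panel of yeast mutants defective in DNA damage repair or cell cycle regulation. Each strain is grown with compound, and inhibition is calculated relative to solvent-treated cultures.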

[6] = NCI Yeast Anticancer Drug Screen. Data for the mlh1 rad18 strain (AID 175); settings: S. cerevisiae mlh1 rad18 strain growth inhibition, hits give high values
Method in brief: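 Compound-treated yeast growth, normalised to vehicle controls. Strain bears defined DNA repair mutations.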

[7] = at 5.0 µM (retest, dose inferred, filed as 0.5)
[8] = at 50.0 µM (retest, dose inferred, filed as 5.0)

Measured: growth inhibition

O=C(Nc1cccc(Cl)c1)OCCN(CCOC(=O)Nc1cccc(Cl)c1)C(=O)Nc1cccc(Cl)c1
active: [1]; [8] 76% | [1]; at 50.0 µM 77.8% | [2]; [8] 80% | [3]; [8] 83% | [3]; at 50.0 µM 90.9% | [4]; [8] 77% | [4]; at 50.0 µM 90.4% | [5]; [8] 79% | [5]; at 50.0 µM 80.4% | [6]; [8] 81% | [6]; at 50.0 µM 83.2%
inactive: [1]; [7] 31% | [2]; [7] 27% | [2]; at 50.0 µM 51.4% | [3]; [7] 36% | [4]; [7] 54% | [5]; [7] 53% | [6]; [7] 62%

O=C(C(=O)c1ccc(Cc2ccc(C(=O)C(=O)c3ccccc3)cc2)cc1)c1ccccc1
inactive: [1]; [7] -1% | [1]; [8] -20% | [1]; at 50.0 µM 6.45% | [2]; [7] 0% | [2]; [8] -4% | [2]; at 50.0 µM 6.4% | [3]; [7] 1% | [3]; [8] 1% | [3]; at 50.0 µM -15.6% | [4]; [7] 3% | [4]; [8] -17% | [4]; at 50.0 µM 27.4% | [5]; [7] 2% | [5]; [8] -22% | [5]; at 50.0 µM 0.8% | [6]; [7] 2% | [6]; [8] -17% | [6]; at 50.0 µM 12.2%

BrC(Br)([P+](c1ccccc1)(c1ccccc1)c1ccccc1)[P+](c1ccccc1)(c1ccccc1)c1ccccc1
inactive: [1]; [7] 18% | [1]; at 50.0 µM 19.1% | [2]; [7] 9% | [2]; [8] 41% | [2]; at 50.0 µM 23.6% | [3]; [7] 4% | [3]; [8] 61% | [3]; at 50.0 µM 27.5% | [4]; [7] 4% | [4]; [8] 24% | [4]; at 50.0 µM 35.4% | [5]; [7] 4% | [5]; [8] 42% | [5]; at 50.0 µM 12.7% | [6]; [7] 15%
active: [1]; [8] 73% | [6]; [8] 74% | [6]; at 50.0 µM 78.2%

CN(C)CC1CCCCCC(Br)C1=O (configuration not stated)
inactive: [1]; [7] 18% | [1]; at 50.0 µM 63.9% | [2]; [7] 14% | [3]; [7] 11% | [4]; [7] 12% | [4]; [8] 69% | [5]; [7] -7% | [5]; [8] 21% | [5]; at 50.0 µM 7.05% | [6]; [7] 55%
active: [1]; [8] 78% | [2]; [8] 80% | [2]; at 50.0 µM 70.2% | [3]; [8] 92% | [3]; at 50.0 µM 84% | [4]; at 50.0 µM 91.5% | [6]; [8] 96% | [6]; at 50.0 µM 91%

CC(=O)c1c2c(cc3c1CC1(C3)Cc3cc4c(c(C(=O)O)c3C1)CCCC4)CCCC2 (configuration not stated) (tested in a mixture with another compound)
active: [1]; [7] 90% | [1]; [8] 99% | [1]; at 50.0 µM 77.7% | [2]; [7] 84% | [2]; [8] 99% | [2]; at 50.0 µM 97% | [3]; [7] 94% | [3]; [8] 99% | [3]; at 50.0 µM 97.8% | [4]; [7] 94% | [4]; [8] 99% | [4]; at 50.0 µM 97.9% | [5]; [7] 82% | [5]; [8] 99% | [5]; at 50.0 µM 96% | [6]; [7] 96% | [6]; [8] 99% | [6]; at 50.0 µM 98%

Nc1nc(-c2ccccc2)nc(Cl)c1I
active: [1]; at 50.0 µM 74.7% | [3]; at 50.0 µM 78% | [6]; at 50.0 µM 81.4%
inactive: [1]; [7] 0% | [1]; [8] 17% | [2]; [7] -3% | [2]; [8] 24% | [2]; at 50.0 µM 28.9% | [3]; [7] 3% | [3]; [8] 43% | [4]; [7] 3% | [4]; [8] 21% | [4]; at 50.0 µM 15.6% | [5]; [7] -10% | [5]; [8] 16% | [5]; at 50.0 µM -5.25% | [6]; [7] -4% | [6]; [8] 21%

Cc1cc(O)c(NCCN(C)C)c2c(=O)c3ccccc3sc12
inactive: [1]; [7] 18% | [2]; [7] 7% | [3]; [7] 8% | [4]; [7] 12% | [5]; [7] 6% | [6]; [7] 5%
active: [1]; [8] 97% | [1]; at 50.0 µM 98.5% | [2]; [8] 97% | [2]; at 50.0 µM 99.1% | [3]; [8] 98% | [3]; at 50.0 µM 98.8% | [4]; [8] 97% | [4]; at 50.0 µM 97.8% | [5]; [8] 94% | [5]; at 50.0 µM 98% | [6]; [8] 97% | [6]; at 50.0 µM 98.7%

CC(=O)OCCc1ccc(CCc2ccccc2)cc1
inactive: [1]; [7] 13% | [1]; [8] 47% | [1]; at 50.0 µM 40.3% | [2]; [7] 1% | [2]; [8] 4% | [2]; at 50.0 µM 18.6% | [3]; [7] 6% | [3]; [8] 28% | [3]; at 50.0 µM 18.6% | [4]; [7] 4% | [4]; [8] -6% | [4]; at 50.0 µM -31.6% | [5]; [7] 8% | [5]; [8] 45% | [5]; at 50.0 µM 67.7% | [6]; [7] 6% | [6]; [8] -4% | [6]; at 50.0 µM 62.6%

CC(C)(C)c1ccc(O)c(CN(Cc2c(O)ccc3ccccc23)C2CCCCC2)c1
active: [1]; [8] 99% | [1]; at 50.0 µM 98% | [2]; [8] 98% | [2]; at 50.0 µM 98.2% | [3]; [8] 99% | [3]; at 50.0 µM 98% | [4]; [8] 97% | [4]; at 50.0 µM 97.7% | [5]; [8] 99% | [5]; at 50.0 µM 97.4% | [6]; [8] 99% | [6]; at 50.0 µM 98.1%
inactive: [1]; [7] 22% | [2]; [7] 17% | [3]; [7] 13% | [4]; [7] -12% | [5]; [7] -3% | [6]; [7] 10%
